{"source": "PubChem BioAssay (EPA / NIEHS)", "note": "Records with an inconclusive call do not appear. Calls of active or inactive are those of the source. Rule for the calls: active = hit-call score of the fitted dose curve at least 0.9, where 1 is the maximum; inconclusive = response in the unintended direction; inactive = score below 0.9.", "data": [{"test": "ACEA_AR_agonist_AUC_viability: ACEA Biosciences xCELLigence Real-Time Cell Analysis on Androgen Receptor Agonism for Viability (AID 2283775);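 for AC50: viability read 80 hours after compound addition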", "method_in_brief": "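Real-time impedance tracking of 22Rv1 growth, readings every 5 min for 5 h then hourly; area-under-curve viability endpoint at 80 hours, relative to DMSO. Compounds at eight concentrations, 1:4 steps, top 100 uM, n = 2.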", "values": [{"smiles": "C=C(C)C(=O)O", "outcome": "inactive"}, {"smiles": "CC(C)CCCCCCCOC(=O)c1ccc(C(=O)OCCCCCCCC(C)C)c(C(=O)OCCCCCCCC(C)C)c1", "outcome": "inactive"}, {"smiles": "CC(C)C[C@H]1C(=O)N2CCC[C@H]2[C@]2(O)O[C@](NC(=O)[C@@H]3C=C4c5cccc6[nH]c(Br)c(c56)C[C@H]4N(C)C3)(C(C)C)C(=O)N12", "outcome": "inactive"}, {"smiles": "CC1(C)C(=O)N(Br)C(=O)N1Cl", "outcome": "inactive"}, {"smiles": "CC(C)=CCC[C@](C)(O)[C@@H]1CC=C(C)CC1", "outcome": "inactive"}, {"smiles": "O=C(O)CCCCCCCC(=O)O", "outcome": "inactive"}, {"smiles": "C=O", "outcome": "inactive"}, {"smiles": "CCCCC(CC)COC(=O)/C=C\\C(=O)OCC(CC)CCCC", "note": "(centres undefined)", "outcome": "inactive"}, {"smiles": "NC(=O)NC1NC(=O)NC1=O", "note": "(centres undefined)", "outcome": "inactive"}, {"smiles": "OCCOCCOCCOCCO", "outcome": "inactive"}, {"smiles": "CN(C)CCCN", "outcome": "inactive"}, {"smiles": "CC1=CC(=O)NS(=O)(=O)O1", "outcome": "inactive"}, {"smiles": "CCCCC[Si](OCC)(OCC)OCC", "outcome": "inactive"}, {"smiles": "OCCN1CCNCC1", "outcome": "inactive"}, {"smiles": "BrC1CCC(Br)C(Br)CCC(Br)C(Br)CCC1Br", "note": "(centres undefined)", "outcome": "inactive"}, {"smiles": "NCCCN1CCOCC1", "outcome": "inactive"}, {"smiles": "O=C(O)Cc1cccc2ccccc12", "outcome": "inactive"}, {"smiles": "CCCC/C=C\\CCCCCCCCCC=O", "outcome": "inactive"}, {"smiles": "OC1OC[C@@H](O)[C@H](O)[C@H]1O", "note": "(some centres undefined)", "outcome": "inactive"}, {"smiles": "O=C[C@@H](O)[C@H](O)[C@H](O)CO", "outcome": "inactive"}, {"smiles": "CCC/C=C/C=O", "outcome": "inactive"}, {"smiles": "CCCCCCCCCCCCCCCCCC(=O)OCC(CC)CCCC", "note": "(centres undefined)", "outcome": "inactive"}, {"smiles": "CCCCCCCCC=O", "outcome": "inactive"}, {"smiles": "CC(=O)OCCC(C)CC(C)(C)C", "note": "(centres undefined)", "outcome": "inactive"}, {"smiles": "CC1COc2ccccc2N1C(=O)C(Cl)Cl", "note": "(centres undefined)", "AC50": "2.33 µM (active)"}, {"smiles": "CC1(C)[C@@H]2CC[C@@]1(C)[C@H](O)C2", "outcome": "inactive"}, {"smiles": "CCN(CC)c1ccc2c(-c3ccccc3C(=O)O)c3ccc(=[N+](CC)CC)cc-3oc2c1", "AC50": "9.44 µM (active)"}]}, {"test": "ACEA_AR_antagonist_AUC_viability: ACEA Biosciences xCELLigence Real-Time Cell Analysis on Androgen Receptor Antagonism for Viability (AID 2283776);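 note: 22Rv1 human prostate cancer cells growing on impedance electrode plates; hits lower the growth signal relative to DMSO meaning cytotoxicity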", "method_in_brief": "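Real-time electrical impedance tracks 22Rv1 proliferation after continuous compound exposure (top 100 uM final, 1:4 steps, 8 concentrations). The 80 h area-under-curve serves as the cytotoxicity readout relative to DMSO.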", "values": [{"smiles": "C=C(C)C(=O)O", "outcome": "inactive"}, {"smiles": "CC(C)CCCCCCCOC(=O)c1ccc(C(=O)OCCCCCCCC(C)C)c(C(=O)OCCCCCCCC(C)C)c1", "outcome": "inactive"}, {"smiles": "CCCCOCCOCCOCCOCCO", "outcome": "inactive"}, {"smiles": "CCCC1CCC(=O)O1", "note": "(centres undefined)", "outcome": "inactive"}, {"smiles": "CC(C)C[C@H]1C(=O)N2CCC[C@H]2[C@]2(O)O[C@](NC(=O)[C@@H]3C=C4c5cccc6[nH]c(Br)c(c56)C[C@H]4N(C)C3)(C(C)C)C(=O)N12", "outcome": "inactive"}, {"smiles": "CC1(C)C(=O)N(Br)C(=O)N1Cl", "outcome": "inactive"}, {"smiles": "CC(C)=CCC[C@](C)(O)[C@@H]1CC=C(C)CC1", "outcome": "inactive"}, {"smiles": "O=C(O)CCCCCCCC(=O)O", "outcome": "inactive"}, {"smiles": "C=O", "outcome": "inactive"}, {"smiles": "NC(=O)NC1NC(=O)NC1=O", "note": "(centres undefined)", "outcome": "inactive"}, {"smiles": "OCCOCCOCCOCCO", "outcome": "inactive"}, {"smiles": "CN(C)CCCN", "outcome": "inactive"}, {"smiles": "CC1=CC(=O)NS(=O)(=O)O1", "outcome": "inactive"}, {"smiles": "C[Si](O[Si](C)(C)C)O[Si](C)(C)C", "outcome": "inactive"}, {"smiles": "CCCCC[Si](OCC)(OCC)OCC", "outcome": "inactive"}, {"smiles": "OCCN1CCNCC1", "outcome": "inactive"}, {"smiles": "BrC1CCC(Br)C(Br)CCC(Br)C(Br)CCC1Br", "note": "(centres undefined)", "outcome": "inactive"}, {"smiles": "NCCCN1CCOCC1", "outcome": "inactive"}, {"smiles": "O=C(O)Cc1cccc2ccccc12", "outcome": "inactive"}, {"smiles": "CCCC/C=C\\CCCCCCCCCC=O", "outcome": "inactive"}, {"smiles": "OC1OC[C@@H](O)[C@H](O)[C@H]1O", "note": "(some centres undefined)", "outcome": "inactive"}, {"smiles": "O=C[C@@H](O)[C@H](O)[C@H](O)CO", "outcome": "inactive"}, {"smiles": "CCC/C=C/C=O", "outcome": "inactive"}, {"smiles": "CC(=O)OCCOC(C)=O", "outcome": "inactive"}, {"smiles": "O=C(O)c1ccc(C(=O)O)cc1", "outcome": "inactive"}, {"smiles": "O=C1c2ccccc2C(=O)N1SC1CCCCC1", "outcome": "inactive"}, {"smiles": "CCCCCCCCCCCCCCCCCC(=O)OCC(CC)CCCC", "note": "(centres undefined)", "outcome": "inactive"}, {"smiles": "CCCCCCCCC=O", "outcome": "inactive"}, {"smiles": "CC(=O)OCCC(C)CC(C)(C)C", "note": "(centres undefined)", "outcome": "inactive"}, {"smiles": "CC1COc2ccccc2N1C(=O)C(Cl)Cl", "note": "(centres undefined)", "AC50": "4.63 µM (active)"}, {"smiles": "CC1CC(OC(=O)c2ccccc2O)CC(C)(C)C1", "note": "(centres undefined)", "outcome": "inactive"}, {"smiles": "CC(C)(C#N)c1cc(Cn2cncn2)cc(C(C)(C)C#N)c1", "AC50": "30 µM (active)"}, {"smiles": "C=CC[N+](C)(C)CC=C", "outcome": "inactive"}, {"smiles": "NCCCCCCN", "outcome": "inactive"}, {"smiles": "O=C1NC(=O)c2ccccc21", "outcome": "inactive"}, {"smiles": "CC1(C)[C@@H]2CC[C@@]1(C)[C@H](O)C2", "outcome": "inactive"}, {"smiles": "CCN(CC)c1ccc2c(-c3ccccc3C(=O)O)c3ccc(=[N+](CC)CC)cc-3oc2c1", "outcome": "inactive"}]}]}
